# Mito fusion yeast: qHTS Assay for Small Molecule Inhibitors of Mitochondrial Division or Activators of Mitochondrial Fusion. AID 485298, 2010. S. cerevisiae fusion-defective mutant growth rescue, CellTiterGlo 48 h. Potency, µM (top dose mostly 46.1 µM), inactives show at the highest dose growth rescue (activation), usual class: activators. actives 0.23% (n = 320,000); also: % of control where 0% means no effect; nearly all actives have a fitted effect of over 45% in size
#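 Yeast fusion mutant, YPEG (non-fermentable carbon), compound, 48 h at 37C non-permissive; CellTiterGlo added, 10 min RT, luminescence read. Rescued growth = division inhibition.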
# FUS yeast rescue: qHTS for Suppressors of FUS Proteinopathy: Primary screen using FUS-linked yeast assay | S. cerevisiae FUS-expressing, growth rescue, OD600, 24 h | Potency, µM (top dose mostly 76.6 µM), hits mostly activators | actives 0.24% (n = 390,000) | AID 1347120, 2019;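 also: plate controls were DMSO vehicle for no effect and reference control for full effect; nearly all actives have a fitted effect of over 55% in size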
#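 Toxicity suppression screen in FUS-yeast. Cells induced with 2% galactose, starting OD 0.005, treated 24hr at 30C with compounds at multiple final concentrations; growth by OD600.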
# gsp agonist: qHTS for Agonist of gsp, the Etiologic Mutation Responsible for Fibrous Dysplasia/McCune-Albright Syndrome: qHTS. gsp mutant cells, cAMP HTRF, 30 min. Potency, µM (series often up to 76.9 µM), without a hit: top-dose activation (cAMP increase), hits mostly activators. actives 0.13% (n = 340,000). AID 624287, 2012; active = well fitted activation curve with a large enough effect; inconclusive = small, poorly fitted or top-dose-only effect, or another doubt; inactive = no such curve, though single readings can be large or run the other way; cell line not stated here;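 also: phosphodiesterase inhibitor Ro 20-1724 added with compounds to block cAMP breakdown; nearly all actives have a fitted effect of over 60% in size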
#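 Cells stably selected in G418 were plated at 2000/well, grown 16-24 hr, then given compounds in DMSO with the PDE inhibitor […] (300 uM solution added) for 30 min at 37C; cAMP was read by HTRF.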
# ALOX12 inh: Primary qHTS assay for inhibitors of human arachidonate 12S-lipoxygenase (ALOX12): Round 2 | purified 12hLO, xylenol orange hydroperoxide absorbance | AID 1671190, 2021 | Polyunsaturated fatty acid lipoxygenase ALOX12 (Homo sapiens), P18054 | actives 1.1% (n = 580,000) | Potency, µM (titrated, usually from 108 µM), inactives show at the highest dose activity change, negative = inhibition, actives largely listed as inhibitors; also: % is scaled to controls: 0 for no effect and ±100 for the full control effect
# Target sequence (P18054 whole entry, looked up): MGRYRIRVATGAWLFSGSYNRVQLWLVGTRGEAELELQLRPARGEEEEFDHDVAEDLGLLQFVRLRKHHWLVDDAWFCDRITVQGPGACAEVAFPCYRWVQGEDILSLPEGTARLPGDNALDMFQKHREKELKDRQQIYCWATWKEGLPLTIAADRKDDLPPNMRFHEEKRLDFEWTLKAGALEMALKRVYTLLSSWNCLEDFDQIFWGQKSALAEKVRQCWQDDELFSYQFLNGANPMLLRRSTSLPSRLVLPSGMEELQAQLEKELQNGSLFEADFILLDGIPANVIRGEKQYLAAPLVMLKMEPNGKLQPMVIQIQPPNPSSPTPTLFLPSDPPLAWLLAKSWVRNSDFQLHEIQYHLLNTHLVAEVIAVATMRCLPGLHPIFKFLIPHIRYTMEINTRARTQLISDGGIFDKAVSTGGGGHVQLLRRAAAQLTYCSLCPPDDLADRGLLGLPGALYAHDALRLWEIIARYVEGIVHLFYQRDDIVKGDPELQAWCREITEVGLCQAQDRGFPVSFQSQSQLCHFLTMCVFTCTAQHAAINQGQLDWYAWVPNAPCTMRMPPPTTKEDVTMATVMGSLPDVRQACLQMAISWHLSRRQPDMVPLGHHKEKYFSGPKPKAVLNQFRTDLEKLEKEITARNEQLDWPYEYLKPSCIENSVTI
#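 Purified human 12hLO at 150 nM in 25 mM Hepes, 0.01% Triton X-100, pH 7.0, preincubated 15 min at room temperature with compound. Reaction started with 40 uM arachidonic acid, 30 min at room temperature. Hydroperoxide measured by Fe-xylenol orange, 573/405 nm absorbance ratio.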
# gsp antag: qHTS for Antagonists of gsp, the Etiologic Mutation Responsible for Fibrous Dysplasia/McCune-Albright Syndrome: qHTS; gsp-mutant cells, cAMP HTRF, 30 min; AID 624288, 2012; Potency, µM (highest dose often 76.9 µM), without a hit: at the highest dose activity change, negative = inhibition, most hits filed as inhibitors; actives 0.4% (n = 340,000); calls by dose curve; cell line not stated here;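 also: intracellular cAMP measured with PDE inhibitor Ro 20-1724 present during compound exposure; % is scaled to controls: 0 for no effect and ±100 for the full control effect; nearly all actives have a fitted effect of over 65% in size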
#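 Cells in G418 medium, seeded 16-24 h, 37C; buffer exchange to DPBS + 1 mM CaCl2, 0.5 mM MgCl2, 0.05% BSA; cpds in DMSO + […] (300 uM stock), 30 min 37C; HTRF cAMP detection.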
# Active calls of the source: *; i = inactive; ? = inconclusive; . = no result given; ! = a repeat was not active; [ ] = another dose, or the depositor's remark. This is a sample that favours compounds with a hit; in the whole collection about 1.6% have one here. Unless noted, calls follow the shape of the dose curve; as a rule, active = well fitted curve in the direction sought with a large enough effect; inconclusive = small, poorly fitted or top-dose-only effect, or another doubt; inactive = no such curve, though single readings can be large; an effect the other way counts as inactive or inconclusive. Potency is read from the fitted curve at half-maximal effect.
SMILES,Mito fusion yeast,FUS yeast rescue,gsp agonist,ALOX12 inh,gsp antag
Cc1ccc(SCCC(=O)NNC(=O)c2ccncc2)cc1,.,.,.,75%,.
CC(OC(=O)c1cc(=O)[nH]c2ccccc12)C(=O)Nc1ccc(Cl)cc1 (configuration not stated),.,.,.,8%,.
C/C(=N/Nc1cc(-c2ccccc2)nc(-c2ccccc2)n1)c1ccc(O)cc1,-28%,.,-35%,-5%,-3%
COc1ccccc1/C=C1\SC(=S)N(NS(=O)(=O)c2ccccc2)C1=O,26%,i,4%,-28%,-18%
CC(=O)Nc1ccc(NC(=O)C2CCCCC2)cc1,.,.,.,-3%,.
Cc1ccc(Cn2cc(-c3ccncc3)cc2C(=O)NCC2CC2)cc1,.,.,.,3%,.
Cc1cc(C)c2c(CC(=O)O)c(C)[nH]c2c1,0%,i,-20%[15.4 µM],50µM*,-6%
O=C([C@@H]1C[C@H](F)CN1S(=O)(=O)c1cc(F)ccc1F)N1CCCCC1,.,.,.,21%,.
COc1ccc(CCN2C(=O)CSC2=Nc2ccc(C(C)C)cc2)cc1OC,-5%,i,-8%[15.4 µM],94%,28µM*
O=C(CCS(=O)(=O)c1cc(Br)cc2c1N(C(=O)C1CC1)CC2)NCc1ccc(Cl)cc1,.,28µM*,.,-30%,.
O=C(/C=C/c1ccc(OC(F)(F)F)cc1)N1CCCC1,.,.,.,-24%,.
CN(Cc1ccccc1)S(=O)(=O)c1ccc(NC(=S)NC(=O)C(C)(C)C)cc1,-6%,.,-48%,35µM*,-4%
O=C(O)c1cccnc1Nc1cccc(C(F)(F)F)c1,18µM*!,i,.,?,-14%
Cc1ccc(-n2sc3cc(F)ccc3c2=O)c(C)c1,.,i,-49%,0.4µM*,.
Cc1ccc(C(C)NC(=O)CCCc2nc(C(C)(C)C)no2)o1 (configuration not stated),.,.,.,12%,.
COc1cc(/C=C/C(=O)OCCOc2ccc(Cl)cc2)ccc1O,.,.,.,20µM*,.
COc1ccc(CN2CCN(C(C)=O)CC2)cc1OC1CCN(C(=O)c2ccc3ccccc3n2)CC1,.,.,.,28µM*,.
BrC(=C\c1ccccc1)/C=N/Nc1ccc2nncn2n1,0%,i,-7%,-12%,0%
CC1CCN(N=Nc2nc3c([nH]2)c(=O)n(C)c(=O)n3C)CC1,.,i,13µM*,-4%,5%
CN(C)CCCSc1nc(N2CCOCC2)c2c(c1C#N)CCCC2,.,.,.,0.5µM*,.
O=c1cc(O)c2sc3nc(-c4cccs4)cc(-c4cccs4)c3c2[nH]1,.,.,.,10µM*,.
CCc1ccc2nc(Nc3nc(-c4cccc(OC)c4)cc(=O)[nH]3)nc(C)c2c1,.,.,.,-1%,.
O=C(O)c1cc(-c2ccc(/C=C3/SC(=S)N(Cc4ccccc4)C3=O)o2)ccc1Cl,?,i,10%[15.4 µM],13µM*,-15%
C/C(=N/Nc1ccc(S(N)(=O)=O)cc1[N+](=O)[O-])c1ccccc1,.,.,.,-21%,.
CCC(C(=O)N1CCC(c2n[nH]c(=O)n2Cc2ccc(OC)cc2)CC1)c1ccccc1 (configuration not stated),.,.,.,35µM*,.
O=C(Nc1ccc(Cl)cc1)c1csc(C(O)c2cccc(OC(F)(F)F)c2)n1 (configuration not stated),.,.,.,14µM*,.
COc1ccc(NC(=O)[C@@H]2C[C@@H](c3cccc(C(F)(F)F)c3)N(C)C2)cc1,.,.,.,4%[176 µM],.
O=C(NCCc1ccc(Cl)cc1)c1ccc2c(=O)[nH]c3c(C(=O)NCC4CCCO4)sc(=S)n3c2c1 (configuration not stated),.,.,.,50µM*,.

# Source: PubChem BioAssay
